Assay outcomes from PubChem BioAssay.
ASM inhibitor: inhibitors of human secretory acid sphingomyelinase; AID 504937; Potency, µM (highest dose often 57.5 µM), actives largely listed as inhibitors; placental ASM, HMU-PC fluorogenic substrate, 60 min; 0.006% of 340,000 active
Target sequence (P17405 47-631 limits assumed): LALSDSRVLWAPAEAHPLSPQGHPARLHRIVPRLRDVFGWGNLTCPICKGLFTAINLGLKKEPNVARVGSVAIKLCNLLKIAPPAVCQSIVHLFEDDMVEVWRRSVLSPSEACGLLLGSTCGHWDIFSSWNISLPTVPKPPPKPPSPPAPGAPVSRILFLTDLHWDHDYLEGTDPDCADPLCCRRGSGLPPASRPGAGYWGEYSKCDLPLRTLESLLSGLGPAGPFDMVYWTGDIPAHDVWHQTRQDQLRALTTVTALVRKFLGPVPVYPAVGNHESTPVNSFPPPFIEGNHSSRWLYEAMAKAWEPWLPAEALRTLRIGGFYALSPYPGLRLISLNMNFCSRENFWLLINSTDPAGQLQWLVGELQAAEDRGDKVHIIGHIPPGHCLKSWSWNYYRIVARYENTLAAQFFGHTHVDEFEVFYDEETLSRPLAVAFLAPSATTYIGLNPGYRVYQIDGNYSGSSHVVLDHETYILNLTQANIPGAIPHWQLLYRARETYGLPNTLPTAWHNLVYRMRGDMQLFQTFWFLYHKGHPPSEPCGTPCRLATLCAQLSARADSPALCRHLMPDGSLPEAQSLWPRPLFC
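Human placenta-derived ASM preincubated with compound 10 min at room temperature, then reacted with 9 uM (final) fluorogenic HMU-PC substrate for 60 min at 37 C. Stop solution raises pH to 10; fluorescence read at Ex 386/Em 447 nm.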
DT40 TDP1 no CPT: qHTS for Inhibitors of human tyrosyl-DNA phosphodiesterase 1 (TDP1): qHTS in cells in absence of CPT | DT40 Tdp1-/- hTDP1 cells, no CPT, ATP luminescence, 48 h | Potency, µM (top dose mostly 46.2 µM), hits mostly inhibitors | 15% of 420,000 active | AID 686978, 2013; further: nearly all actives have a fitted effect of over 55% in size
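No-CPT arm: Tdp1-/-;hTDP1 DT40 cells (400/well) plus compounds, incubated ≥48 hr at 37 °C. Readout CellTiter-Glo luminescence.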
TDP1 cell CPT: growth inhibition of DT40 Tdp1-/-;hTDP1 cells with camptothecin (screen for TDP1 inhibitors); chicken DT40 Tdp1-/-;hTDP1 cells + 20 nM CPT, ATP luminescence, 48 h; Potency, µM (titrated, usually from 46.2 µM), usual class: inhibitors; 12% of 420,000 active; further: nearly all actives have a fitted effect of over 55% in size
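Chicken DT40 Tdp1-/- cells stably complemented with human TDP1 were seeded at 400 cells/well in medium containing 20 nM camptothecin, exposed to pin-transferred compounds, and grown at 37 °C for at least 48 hr. Viability was read as ATP luminescence.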
IL1B secr inh: blocks inflammasome-driven IL-1 beta release; activity change, % at 57.5 µM; THP-1 LPS/ATP IL-1B secretion, AlphaLISA, 16 h; hits give low values; AID 743279; 4.7% of 360,000 active; in the data active means activity change below about -50%; inconclusive means mostly about -30% to -49%
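Secreted IL-1B measured by AlphaLISA bead assay after 16 h compound exposure of THP-1 cells; compounds (final up to 57.5 uM) added 1 h before LPS (250 ng/mL) and ATP (1.25 mM) stimulation; lower signal means less secretion.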
TGFb SMAD3 inh: inhibitors of TGF-b signaling; HepG2 CAGA-GFP TGF-b/SMAD3 reporter, GFP fluorescence, 18 h; TGF-beta stimulated, 500 pg/mL final; Potency, µM (doses to about 46.1 µM), actives largely listed as inhibitors; 1.2% of 410,000 active; further: nearly all actives have a fitted effect of over 65% in size
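TGF-beta reporter screen: HEPG2 CAGA-GFP, 1% FBS, 500 pg/mL TGF-beta final, 18 h; per-cell GFP summed per well; curves fitted and categorized by class.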
HepG2 tox: counter-screen for TGF-b inhibitors: cytotoxicity in HepG2 cells; HepG2 CAGA-GFP viability, ATP luminescence, 18 h; Potency, µM (titrated, usually from 46.1 µM), hits mostly cytotoxic; 0.76% of 410,000 active; AID 588856
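HepG2 CAGA-GFP cells (1000/well, DMEM with 1% FBS) received compound, then TGF-beta at 500 pg/mL final, and were incubated 18 hours at 37 degrees C. Viability was read by CellTiter-Glo luminescence. Media-only wells were set as complete cell-killing and DMSO as no toxicity.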
Numbers stand for hits; i = inactive; ? = inconclusive; nt = no result given. Rows were chosen to be rich in hits. Some 19% of all compounds tested hit in one or more screens of this group. Unless noted, the call rests on the fitted dose curve; in most records, active means well fitted curve in the direction sought with a large enough effect; inconclusive means small, poorly fitted or top-dose-only effect, or another doubt; inactive means no such curve, though single readings can be large; an effect the other way counts as inactive or inconclusive.

SMILES | ASM inhibitor | DT40 TDP1 no CPT | TDP1 cell CPT | IL1B secr inh | TGFb SMAD3 inh | HepG2 tox
COCc1cccc(-c2csc(C(NC(C)=O)c3ccc(F)c(F)c3)n2)c1 (configuration not stated) | nt | i | ? | i | i | i
CCOCCCn1c(C)nc2c[n+](CC(=O)c3ccc4ccccc4c3)cc(Br)c21 | i | 2.59µM | 2.31µM | -58.4 | i | i
CC1CCN(S(=O)(=O)c2ccc(C(=O)N3CCCC(C(F)(F)F)C3)cc2)CC1 (configuration not stated) | i | ? | 18µM | ? | i | i
C=CCNc1oc(-c2ccc(OCC)cc2)nc1C#N | i | ? | ? | i | i | i
Cc1cccc(CSCCNC(=O)CN(c2ccccc2)S(=O)(=O)N(C)C)c1 | nt | 20.6µM | ? | nt | nt | i
CC(C)CC1CCCCC1OC(=O)C[N+]1(C)CCCCC1 (configuration not stated) | i | 10µM | ? | i | i | i
Cc1ccc(S(=O)(=O)N2CCOCC2)cc1C(=O)N1c2ccccc2Sc2ccccc21 | i | 23µM | ? | i | ? | i
O=C(O)c1nn(CCOc2ccccc2F)c(=O)c2ccccc12 | i | ? | i | i | i | i
CCOc1ccc(NC(=O)Cn2cc(C(=O)c3ccc(CC)cc3)c(=O)c3cc4c(cc32)OCO4)cc1 | nt | ? | ? | nt | i | i
CCOc1ccc(-n2ccnc(SCC(=O)Nc3ccc(CC)cc3)c2=O)cc1 | i | ? | ? | i | i | i
Cc1ccc(-c2nc(CCNC(=O)C(=O)Nc3ccc(C)c(Cl)c3)cs2)cc1 | nt | ? | ? | nt | i | i
Cc1ccc(C(=O)N/N=C/c2ccc(-c3ccc(Br)cc3[N+](=O)[O-])o2)o1 | i | ? | ? | -85 | i | i
O=C1C2CCc3ccccc3C2N1c1ccccc1 (configuration not stated) | i | ? | i | i | i | i
Cc1nnc(-c2ccco2)c2cn(-c3cccc(Br)c3)nc12 | i | 23µM | ? | nt | i | i
COc1ccccc1-c1nc2ccccc2nc1-c1ccccc1 | i | ? | 18µM | i | i | i
Cc1ccc2scc(N3CCN(c4ccc(F)cc4)CC3)c(=O)c2c1 | nt | ? | ? | nt | i | i
C[C@@H](CO)[C@H](/C=C/c1ccccc1)CCO[Si](c1ccccc1)(c1ccccc1)C(C)(C)C | nt | nt | nt | nt | i | i
COc1ccc(-c2cc(-c3ccc(O)cc3)nc(N)c2C#N)cc1 | i | 23µM | ? | i | i | i
Cc1ccccc1-c1ncc(CN2CCN(C3CCCCC3)C(CCO)C2)cn1 (configuration not stated) | i | i | i | i | i | i
COc1ccc2[nH]c(-c3cccc(F)c3)cc(=O)c2c1 | i | 0.23µM | 0.33µM | i | ? | i
COc1ccc(N(CC(=O)NCCc2ccc(C)cc2)S(=O)(=O)c2c(C)nn(C)c2C)cc1 | nt | ? | ? | nt | ? | i
Cc1c(C(=O)NCC(c2ccc(Cl)cc2)N2CCOCC2)oc2ccccc12 (configuration not stated) | nt | 23µM | 16µM | nt | ? | i
O=C(Nc1cccc(NC(=O)c2ccco2)n1)c1ccco1 | i | ? | ? | i | i | i
CCCCNCc1cc(Br)c(OCC(=O)NCc2ccccc2)c(OC)c1 | i | ? | i | i | i | i
O=C(c1cccs1)N1CCCc2cc(NS(=O)(=O)c3ccc(F)cc3F)ccc21 | nt | 9.2µM | 21µM | nt | ? | i
SMILES | ASM inhibitor | DT40 TDP1 no CPT | TDP1 cell CPT | IL1B secr inh | TGFb SMAD3 inh | HepG2 tox
Cc1[nH][nH]c(=O)c1C(c1c(C)[nH][nH]c1=O)c1cn(Cc2ccccc2Cl)c2ccccc12 | i | 5.2µM | 5.8µM | i | ? | i
COc1ccc(OCCOC(=O)CNS(=O)(=O)c2ccc(SC)c([N+](=O)[O-])c2)cc1 | nt | i | i | i | i | i
O=C(c1ccc(Cn2c(=S)[nH]c3ccc(N4CCOCC4)cc3c2=O)cc1)N1CCN(c2ccc(F)cc2)CC1 | i | 16µM | 16µM | i | i | i
COc1ccc(/C=C\c2onc(C)c2S(=O)(=O)N2CCC(C(=O)Nc3cccc(OC)c3)CC2)cc1 | nt | 16.4µM | 14.6µM | nt | ? | i
CN(C)S(=O)(=O)N1CCN(CC(O)COc2ccc(-c3ccccc3)cc2)CC1 (configuration not stated) | i | 11.6µM | 20.6µM | ? | ? | i
CCN(CC)C(=O)Cn1c(C)c(/C=C/c2cc[n+](C)cc2)c2ccccc21 | ? | ? | ? | i | i | i
CNc1nc(NCc2ccccc2)c2ccccc2n1 | i | 4.61µM | 13µM | nt | ? | i
COc1ccc(-c2cc(=O)c3c(O)c(OC)c(OC)c(OC)c3o2)cc1 | i | ? | ? | i | ? | i
CC(Oc1ccc2oc3ccccc3c2c1)C(=O)NC12CC3CC(CC(C3)C1)C2 (configuration not stated) | i | 29µM | 16µM | i | ? | i
CN1C(=O)C(O)(CC(=O)c2ccccc2O)c2cc(Br)ccc21 (configuration not stated) | i | 5.8µM | 5.17µM | i | ? | i
